# Assay outcomes (PubChem BioAssay)
# Shown are actives, neighbours in structure and some others; about 9.4% of the full set was active somewhere.
# SMN2 splice enh = SMN2 splice variant enhancement | HEK293 SMN2-luciferase splicing reporter, luminescence, 30-36 h | Potency, µM (titrated, usually from 46.1 µM), for inactives: at the top dose activity change, positive = activation, most hits filed as activators | 210,000 compounds, 2.8% hits | AID 1458; further: % of control where 0% means no effect; nearly all actives have a fitted effect of over 55% in size
#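 HEK293 cells carry an SMN2 minigene-luciferase reporter in which exon 7 inclusion puts luciferase in frame. Cells were seeded at 2000 cells/well, attached for 10-12 hours, then exposed to compounds for 30-36 hours at 37C before ONE-Glo luminescence.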
# Rab9 prom act = activates the Rab9 promoter; Huh7 Rab9 promoter-luciferase reporter, luminescence, 24 h; Potency, µM (top dose mostly 9.22 µM), without a hit: at the top dose activation, negative = inhibition, actives largely listed as activators; 320,000 compounds, 2.8% hits; AID 485297; further: % of control where 0% means no effect; nearly all actives have a fitted effect of over 60% in size
#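 Luminescence from Amplite-detected luciferase (10 minutes, ambient) reports Rab9 promoter activation. Before that, stable Rab9-luciferase Huh7 cells (1500/well, reduced-serum OP-MEM I plus 10% FBS) were exposed to compound for 24 hours at 37C.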
# FLuc counter = counter-screen for miR-21 project: firefly luciferase inhibitors or activators. 360,000 compounds, 6.9% hits. Potency, µM (highest dose often 57.5 µM), for the others: top-dose activity change, negative = inhibition, usual class: inhibitors. AID 588342. purified FLuc, Km substrates, luminescence inhibition. P08659;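 further: plate controls were vehicle for no effect and reference inhibitor for full effect; nearly all actives have a fitted effect of over 55% in size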
# Target sequence (P08659 whole entry, looked up): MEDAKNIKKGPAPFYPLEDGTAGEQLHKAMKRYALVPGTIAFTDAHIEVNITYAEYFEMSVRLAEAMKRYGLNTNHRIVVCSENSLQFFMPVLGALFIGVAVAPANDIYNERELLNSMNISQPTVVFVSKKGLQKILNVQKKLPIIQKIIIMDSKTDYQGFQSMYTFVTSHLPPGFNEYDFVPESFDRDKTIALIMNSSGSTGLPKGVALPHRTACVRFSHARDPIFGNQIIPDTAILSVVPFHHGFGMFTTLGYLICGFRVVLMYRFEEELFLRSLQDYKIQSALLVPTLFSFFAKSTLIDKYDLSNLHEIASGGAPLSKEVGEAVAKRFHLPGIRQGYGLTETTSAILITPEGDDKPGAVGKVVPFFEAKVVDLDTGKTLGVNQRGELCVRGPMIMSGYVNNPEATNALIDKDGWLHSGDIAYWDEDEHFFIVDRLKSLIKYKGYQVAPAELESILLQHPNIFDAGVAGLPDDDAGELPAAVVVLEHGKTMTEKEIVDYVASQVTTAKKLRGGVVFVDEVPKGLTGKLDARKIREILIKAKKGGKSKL
#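 Biochemical qHTS of compounds, final roughly 60 µM downward over six points, against 10 nM purified firefly luciferase using Km concentrations of substrates (10 uM D-luciferin, 10 uM ATP) in Tris acetate pH 7.5 buffer; luminescence output.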
# NPC1 prom act = activators of NPC1 promoter; Huh7 NPC1 promoter luciferase reporter, 24 h; Potency, µM (highest dose often 9.22 µM), for the others: at the highest dose activation, usual class: activators; 320,000 compounds, 2.4% hits; further: % of control where 0% means no effect; nearly all actives have a fitted effect of over 60% in size
#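 NPC1 promoter–luciferase Huh7 cells; 24 h compound; luminescence.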
# ELG1 genotoxic = genotoxicity induction in ELG1-luciferase HEK293T cells; 330,000 compounds, 1.3% hits; Potency, µM (series often up to 46 µM), for the others: top-dose activity change, positive = activation, most hits filed as activators; HEK293T ELG1-luciferase reporter, luminescence, 16 h; further: % of control where 0% means no effect; nearly all actives have a fitted effect of over 60% in size
#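 Luminescence read-out: rising ELG1-luciferase signal, reflecting elevated ELG1 protein under genetic stress, flags genotoxic compounds. Cells were treated for 16 hr at 37 °C before ONE-Glo detection.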
# ELG1 repair inh = blocks ELG1-dependent DNA repair in HEK293T cells | Potency, µM (titrated, usually from 46.1 µM), for inactives: at the highest dose activity change, negative = inhibition, usual class: inhibitors | HEK293T ELG1-luciferase reporter, luminescence, 16 h; DNA damage induced by 5-fluorouridine | 330,000 compounds, 2.3% hits; further: on the % scale 0 is the no-effect control and ±100 the full control effect; nearly all actives have a fitted effect of over 55% in size
#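 Cells (2,000 per well) received 5-fluorouridine plus test compound or DMSO and were incubated 16 hr at 37 °C, 5% CO2. Luciferase activity was read by luminescence 30 min after ONE-Glo addition; signal suppression marked inhibition of damage-induced ELG1 function.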
# Starred values were filed as active, the others as inactive; ? = inconclusive; . = no result shown; [ ] = dose if it differs, or a comment. The call rests on the fitted dose curve; in most records, active means well fitted curve in the direction sought with a large enough effect; inconclusive means small, poorly fitted or top-dose-only effect, or another doubt; inactive means no such curve, though single readings can be large; an effect the other way counts as inactive or inconclusive. Potency means the concentration at half of the fitted maximal effect.
SMILES,SMN2 splice enh,Rab9 prom act,FLuc counter,NPC1 prom act,ELG1 genotoxic,ELG1 repair inh
CCc1nnc(NC(=O)c2oc3ccc(Br)cc3c2C)s1,.,.,.,.,19.3%,?
Cc1cc(C)n(C(=O)CNC(=O)Cc2ccccc2)n1,7.3%,2.7%,-2.4%,-0.3%,8.7%,-9.2%
CCN(CC)S(=O)(=O)c1ccc2[nH]cc(C(=O)NCCC3=CCCCC3)c(=O)c2c1,-46.6%,-6.8%,0.4%,-10.1%,-19.2%,13µM*
CCOc1c(O)ccc(/C=C2\SC(=S)NC2=O)c1[N+](=O)[O-],-8.8%,-7.0%,13.5µM*,-0.5%,0.4%,1.9%
CCOc1ccc(CNC(=O)CCS(=O)(=O)c2cc3c(cc2Cl)NC(=O)CO3)cc1OC,.,.,-1.2%,.,.,.
CCn1cc(C(=O)NCCc2ccc(Cl)cc2)c(=O)c2cc(S(=O)(=O)N3CCOCC3)ccc21,7.7%,.,-2.0%,.,.,.
COc1ccc(C(=O)Nc2ccccc2C(=O)NC(Cc2ccc(O)cc2)C(=O)NNC(=O)c2ccccc2Cl)cc1 (stereo not given),-10.7%,-3.7%,13.5µM*,2.0%,-1.5%,?
Cc1ccc2c(c1)c1c(n2C)-c2[nH]ncc2CC1,13.3%,23.0%,13.5µM*,6.6%,12.3%,?
Cc1sc(NC(=O)CN(C(=O)c2ccccc2F)C2CCCC2)c(C(N)=O)c1C,.,-0.5%,1.1%,10.2%,-26.3%,16.4µM*
Cc1nc2ccccn2c1C(=O)NCc1ccc2c(c1)OCO2,-37.9%,0.8%,4.9%,-6.5%,0.8%,16.4µM*
CN(C)CCN=Cc1c(O)n(Cc2ccc3c(c2)OCO3)c(=O)c2ccccc12,9.0%,-7.5%,2.6%,-3.8%,1.9%,-0.9%
COC(=O)c1[nH]c2cccc(OC)c2c1NC(=O)CCN1CCN(c2cccc(Cl)c2)CC1,-25.6%,-0.4%,0.0%,23.5%,-12.8%,18.4µM*
CCOc1ccc(NS(=O)(=O)c2ccc3[nH]c4c(c3c2)CCCCC4)cc1,.,.,-3.1%,.,.,.
O=C(Nc1cccc(NC(=O)c2ccc(Br)o2)c1)c1ccccc1,?,-2.2%,?,12.8%,-5.3%,-17.0%
N[C@@H](Cc1[nH]nc2ccccc12)C(=O)O,1.2%[9.22 µM],.,.,.,.,.
Cc1nnc(SCc2cccc3ccccc23)s1,.,?,23.9µM*,?,?,?
CC(C)(C)c1ccc(N2C(=N)SCC2=O)cc1,.,-0.8%,-17.7%,0.2%,-2.6%,6.3%
COc1cc(NC(=O)c2cccc3c2C(=O)N(C2CCCCC2)C3)cc(OC)c1,-0.4%,.,1.0%,.,.,.
CCc1ccc(NS(=O)(=O)c2ccc3[nH]cc(C(=O)N4CCc5ccccc54)c(=O)c3c2)cc1,?,23.2%,21.3µM*,12.2%,?,?
Clc1ccc(-c2nnc(SCc3nc4ccccc4[nH]3)o2)c(Cl)c1,-26.2%,0.6%,-0.1%,-2.8%,-2.2%,-23.5%
COc1ccc(-c2cc(C(=O)N3CCCCCC3)no2)cc1OC,.,?,23.9µM*,?,?,?
CC1Cc2cc(/C=C3/SC(N4CCC(C(N)=O)CC4)=NC3=O)ccc2O1 (stereo not given),.,-1.4%,?,-6.4%,4.6%,25.9µM*
Cc1ccc(Cl)cc1N1CCN(CCCNc2ncnc3onc(-c4ccc(F)cc4)c23)CC1,.,.,-5.0%,.,.,.
Cc1cccc(CSc2nnc(-c3ccco3)o2)c1,26.0%,15.8%,?,17.8%,?,?
CC(=O)Nc1ccccc1C(=O)C(=O)Nc1ccc(C)c(C)c1,17.8µM*,0.891µM*,?,2µM*,?,?
COc1ccccc1NC(=O)N(Cc1ccco1)Cc1cc2cccc(C)c2[nH]c1=O,-13.7%,-0.4%,?,4.2%,-23.0%,?
O=C(NNC(=O)c1ccccc1O)c1cccc(Br)c1,.,19.3%,16.9µM*,?,13.4%,?
COC(=O)c1sccc1NC(=O)c1cccc(OC)c1,-0.4%,0.1%,?,10.2%,0.8%,-6.4%
COc1ccccc1C(=O)Nc1nnc(SCc2cc(=O)c3cc(Cl)ccc3[nH]2)s1,.,.,-8.1%,.,.,.
